Here are results for five compounds from PubChem BioAssay.

Structures are written as SMILES. Results filed as inconclusive are left out. Activity calls are given as the source filed them.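 Rule for the calls, unless noted: active = Her2 level under about 52% in both replicate screens, with viability over 70% of control (limit read from the data); inconclusive = Her2 under the limit in one screen only, or viability under 70%; inactive = Her2 level above the set limit.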

Test [1] in a line: reducers of endogenous Her2 protein level, primary screen, SKBR3 breast tumor cells, AlphaScreen, ATP viability (AID 461).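 For Her2 level: lower value means less Her2 protein in the cells.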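 For viability: percent of carrier control wells set as 100% viability.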 Conditions: 18-24 h, measured here: SKBR3 viability, ATP luminescence, at 10 µM.
In test [2] the target is Receptor tyrosine-protein kinase erbB-2 (Homo sapiens) (UniProt P04626). The test is described as above. Conditions: 18-24 h, at 10 µM, stronger effect = lower value.
Receptor tyrosine-protein kinase erbB-2 (Homo sapiens), sequence (P04626 whole entry, looked up): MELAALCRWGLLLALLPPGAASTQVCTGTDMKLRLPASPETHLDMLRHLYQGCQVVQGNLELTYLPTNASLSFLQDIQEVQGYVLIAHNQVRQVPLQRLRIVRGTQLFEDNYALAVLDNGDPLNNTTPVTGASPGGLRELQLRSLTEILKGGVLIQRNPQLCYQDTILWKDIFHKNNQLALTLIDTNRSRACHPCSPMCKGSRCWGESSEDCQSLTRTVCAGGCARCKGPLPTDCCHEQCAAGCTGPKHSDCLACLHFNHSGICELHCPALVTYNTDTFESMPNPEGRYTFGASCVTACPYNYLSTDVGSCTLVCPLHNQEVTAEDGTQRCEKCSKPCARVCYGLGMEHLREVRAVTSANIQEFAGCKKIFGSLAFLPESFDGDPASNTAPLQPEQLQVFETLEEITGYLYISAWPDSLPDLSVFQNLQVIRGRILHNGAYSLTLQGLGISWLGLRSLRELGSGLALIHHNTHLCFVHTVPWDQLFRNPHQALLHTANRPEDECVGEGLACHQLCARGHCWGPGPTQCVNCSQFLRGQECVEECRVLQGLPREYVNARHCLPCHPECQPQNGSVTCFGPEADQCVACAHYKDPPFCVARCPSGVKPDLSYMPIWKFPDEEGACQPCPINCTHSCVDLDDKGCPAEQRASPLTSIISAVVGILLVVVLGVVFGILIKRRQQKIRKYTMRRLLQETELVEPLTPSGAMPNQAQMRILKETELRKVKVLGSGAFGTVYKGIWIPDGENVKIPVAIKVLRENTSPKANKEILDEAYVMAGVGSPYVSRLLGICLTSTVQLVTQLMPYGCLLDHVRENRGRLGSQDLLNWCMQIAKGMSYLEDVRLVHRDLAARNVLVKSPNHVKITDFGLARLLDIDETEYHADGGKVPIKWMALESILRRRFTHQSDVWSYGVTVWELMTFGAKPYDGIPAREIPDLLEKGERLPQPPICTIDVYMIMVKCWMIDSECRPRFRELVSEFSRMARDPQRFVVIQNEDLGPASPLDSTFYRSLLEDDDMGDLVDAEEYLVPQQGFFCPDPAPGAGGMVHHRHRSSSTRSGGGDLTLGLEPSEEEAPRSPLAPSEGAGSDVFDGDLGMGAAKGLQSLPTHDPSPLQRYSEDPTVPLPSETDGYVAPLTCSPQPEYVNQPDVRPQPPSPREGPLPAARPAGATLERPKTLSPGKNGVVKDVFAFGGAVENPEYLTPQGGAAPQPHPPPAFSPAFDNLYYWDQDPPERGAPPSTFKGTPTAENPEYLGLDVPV
Test [3] in a line: SK-BR-3 cell growth inhibitors, pilot screen, 24 h, human (AID 572;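 active = viability at or below 10% of carrier control in both of two separate runs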;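 note: compound exposure lasted between 18 and 24 h rather than exactly 24 h; 100% = carrier-treated control wells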). The settings on record: SK-BR-3 viability, CellTiter-Glo luminescence, at 10 µM, stronger effect = lower value.
Test [4] in a line: HUVEC growth inhibition – cell-based, human, primary screen (AID 575;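 active = viability at or below 30% in both replicate assays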;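 note: 100% = median of untreated cell wells with 0.1% DMSO on each plate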). The settings on record: HUVEC proliferation, CellTiter-Glo luminescence, 72 h; at 10 µM; stronger effect = lower value.
Test [5] is described as follows: growth inhibitors of H69AR lung tumor, primary screen, human, duplicate replicates (AID 580;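 active = viability at or under a set limit in both replicates, limit being median viability minus 3 SD, cut at about 48% in these data, passing the limit was not always enough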;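 note: 100% = mean luminescence of untreated wells and 0% = no signal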). The settings on record: H69AR lung tumor cells viability, ATP luminescence, 72 h; at 10 µM; stronger effect = lower value.
Test [6] is described as follows: reversal of MRP1-mediated doxorubicin resistance, pilot screen, H69AR cells, doxorubicin co-treatment (AID 601;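 active = viability loss from added drug above about 55%, and viability with drug at most 40%, in both replicates, limit read from the data, passing the limit was not always enough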). Conditions: CellTiter-Glo, 72 h, at 10 µM; for differential viability (reversal): stronger effect = higher value.
Test [7] in a line: 384-well plate pilot, post-Golgi transport modulator project, inhibition of yeast transport mutant growth (AID 636; in the data active = inhibition above about 31%). Conditions: absorbance 615 nm, about 18 h, stronger effect = higher value.
Test [8] in a line: growth suppression of yeast trafficking mutant, preliminary HTS, modulators of trafficking downstream of Golgi apparatus project, 1536-format plate, OD 615 nm (AID 637; in the data active = inhibition above about 30%). Conditions: yeast transport mutant growth, absorbance 615 nm, 18 h; stronger effect = higher value.
The nature of test [9]: OD615 S. cerevisiae growth inhibition, permissive medium, pilot counter-assay, permissive growth control for S. cerevisiae lifespan shortening project (AID 705;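 active = growth inhibition above 25% in both replicates, a cutoff set 3 SD above the mean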). Conditions: OD615, 24 h, at 10 µM, stronger effect = higher value.
Test [10] in a line: Restrictive medium S. cerevisiae growth inhibition, OD615, pilot screen of yeast lifespan reduction project, restrictive growth control (AID 706;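 active = growth inhibition above a set limit, 3 SD over mean compound inhibition, in both replicates, cut at about 43% in these data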;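 note: modified DeaD lifespan yeast strain shifted to restrictive glucose medium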). The settings on record: OD615, 48 h, at 10 µM, stronger effect = higher value.
Test [11] can be described thus: viability gain of MRP-1-high H69AR cells under doxorubicin, pilot screen, MRP-1 activator project, CellTiter-Glo, duplicate (AID 807;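 active = viability increase at or above a cutoff of the median across tested compounds plus 3 SD, cut at about 8.5% in these data, passing the limit was not always enough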;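 note: compound pretreatment 18-22 h then 72 h combined with doxorubicin; 0% = doxorubicin alone and 100% = vehicle without doxorubicin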). Conditions: H69AR viability with doxorubicin, CellTiter-Glo luminescence; at 10 µM; stronger effect = higher value.
The nature of test [12]: growth suppression of beta-catenin knockout HCT116, pilot screen, human colon tumor cells (AID 823;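 active = cell viability at or below a set limit in both duplicate runs, the limit being the all-compound median minus 4 SD, cut at about 23% in these data, passing the limit was not always enough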;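 note: 0% = wells killed by 20 µM Hyamine and 100% = untreated DMSO cell wells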). Conditions: CellTiter-Glo, 60 h, at 10 µM, stronger effect = lower value.
Test [13] can be described thus: growth suppression of PTEN-deleted HCT116, pilot screen, cell-based, HCT116 clonal line, CellTiter-Glo (AID 824;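 active = viability at or below 27.92% in each of two runs, the all-compound median minus 4 SD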;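 note: 0% = 20 µM Hyamine control and 100% = vehicle cell control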). Conditions: 60 h, at 10 µM, stronger effect = lower value.
Test [14] is described as follows: inhibitors of the yeast RAM network, pilot screen, dse1pr::URA3 reporter, 5-FOA selection (AID 869;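 active = inhibition over a set limit, the all-compound mean plus 3 SD, in both replicate runs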;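 note: 0% = DMSO wells with no growth and 100% = 10 µM 1-NA-PP1 with full growth; RAM network block rescues cells from 5-FOA so hits raise OD615 growth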). Conditions: S. cerevisiae dse1pr::URA3 5-FOA growth, OD615, 2 d; at 10 µM; stronger effect = higher value; strain carries analog-sensitive mutant Cbk1 kinase.
Test [15] in a line: RAM signaling pathway blockade in yeast – S. cerevisiae, Pdr1DBD-CYC8 efflux-inhibited sensitized strain, primary screen (AID 1298;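 active = RAM network inhibition above 8.4% in each of two replicates, 3 SD over the compound average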;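 note: 0% = DMSO untreated cells without growth and 100% = 10 µM 1-NA-PP1 full growth; higher means more yeast growth rescued from 5-FOA killing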). The settings on record: S. cerevisiae cbk1-as DSE1-URA3 strain, 5-FOA growth OD615, 2 d; at 50 µM; stronger effect = higher value.
[16] abbreviates: H69AR cells + 2 uM doxorubicin, measured here: viability with 2 uM doxorubicin, stronger effect = lower value.
The mark [17] stands for this setting: H69AR cells, compound alone cytotoxicity.

For `O=C(Cn1cc2c(n1)CCCC2)NCCc1ccccc1`, the viability is 105% in test [1]; 105% (inactive) in [3]; 103% (inactive) in [4]; 88.4% (inactive) in test [5]; 111% in test [6] (setting [16]); 88.4% in test [6] (setting [17]). In addition, the viability is 106% (inactive) in [12] and 95.3% (inactive) in test [13]. The Her2 level in [2] is 100% (inactive). Further, in test [6] (H69AR cells + 2 uM doxorubicin), the differential viability (reversal) is -22.7% (inactive). Also, the inhibition in test [7] is -1.6% (inactive); in [8] it was -4.33% (inactive); in test [14], 1.38% (inactive). The growth inhibition in [9] was -2.47% (inactive); in test [10] it was -9.12% (inactive). Also, the viability increase in test [11] is -0.17% (inactive). In addition, the RAM network inhibition in test [15] is 1.42% (inactive).
Consider `O=C(NCCCN1CCOCC1)c1ccc(CS(=O)(=O)c2c(Cl)cccc2Cl)o1`, for which the viability in [1] is 90.5%; in [3], 90.5% (inactive); in test [4], 88.8% (inactive); in test [5] it was 92.3% (inactive); in [6] (setting [16]), 94.3%; in test [6] (setting [17]) it was 92.3%. The viability in [12] was 101% (inactive); in test [13], 92.3% (inactive). For the same compound, in test [2], the Her2 level was 102% (inactive). Besides, in [6] (H69AR cells + 2 uM doxorubicin), the differential viability (reversal) is -2.01% (inactive). In addition, the inhibition in [7] was -0.67% (inactive); in test [8], -0.5% (inactive); in test [14], 1.61% (inactive). For the same compound, the growth inhibition is -11.8% (inactive) in test [9] and -17.8% (inactive) in test [10]. Moreover, the viability increase in test [11] is -1.26% (inactive). For the same compound, the RAM network inhibition in test [15] was 5% (inactive).
Take `CCN(CC)CCn1c(=N)n(CCO)c2ccccc21`: the viability in [1] was 94.5%; in test [3], 94.5% (inactive); in test [4] it was 107% (inactive); in [5] it was 101% (inactive); in test [6] (setting [16]), 92.9%; in test [6] (setting [17]) it was 101%. Besides, the viability in [12] was 101% (inactive); in test [13], 97.5% (inactive). In test [2], the Her2 level was 94% (inactive). Moreover, the differential viability (reversal) in test [6] (H69AR cells + 2 uM doxorubicin) is 8.55% (inactive). For the same compound, the inhibition in test [7] is -5.32% (inactive); in test [8], 2.33% (inactive); in [14], 0.605% (inactive). Moreover, the growth inhibition in [9] was 0.615% (inactive); in test [10], 1.18% (inactive). In addition, the viability increase in test [11] is -0.4% (inactive). Also, the RAM network inhibition in [15] is 4.92% (inactive).
Regarding `CC1(C)CC(=O)C(C=NCC2CCNCC2)=C(O)C1`, the viability in [1] is 104%; in [3], 104% (inactive); in test [4], 106% (inactive); in test [5], 93.8% (inactive); in [6] (setting [16]) it was 98.5%; in test [6] (setting [17]), 93.8%. For the same compound, the viability is 92.2% (inactive) in [12] and 92.3% (inactive) in test [13]. Further, in test [2], the Her2 level was 117% (inactive). The differential viability (reversal) in [6] (H69AR cells + 2 uM doxorubicin) was -4.75% (inactive). The inhibition is 1.04% (inactive) in test [7], 1.67% (inactive) in [8] and 2.66% (inactive) in [14]. Further, the growth inhibition is -20.1% (inactive) in test [9] and -16.9% (inactive) in [10]. Besides, in test [11], the viability increase was -1.11% (inactive). In addition, in [15], the RAM network inhibition is 6.82% (inactive).
For the compound `CN(C)CCCN1C(=O)c2oc3ccc(Cl)cc3c(=O)c2C1c1cccnc1` (stereo not given), the viability in [1] was 100%; in test [3] it was 100% (inactive); in test [4], 96.7% (inactive); in test [5], 83% (inactive); in [6] (setting [16]) it was 79.9%; in test [6] (setting [17]), 83%. Moreover, the viability in test [12] was 93.5% (inactive); in test [13], 92.7% (inactive). Also, the Her2 level in test [2] is 90.5% (inactive). Further, in test [6] (H69AR cells + 2 uM doxorubicin), the differential viability (reversal) is 3.07% (inactive). Further, the inhibition is -2.93% (inactive) in test [7], 3.5% (inactive) in [8] and 0.22% (inactive) in [14]. Besides, the growth inhibition in test [9] was -2.16% (inactive); in test [10], 4.2% (inactive). Besides, the viability increase in test [11] was -1.8% (inactive). Besides, the RAM network inhibition in [15] is -2.19% (inactive).
